Measured values taken from the supplement of paper PMC8728848.
The sample as a whole holds a higher share of the strongest signals than the screen did.

How the values were obtained:
Assay in all cases: glycan array binding signal (z-score within array); higher = stronger binding
Conditions in all cases: glycan notation: IUPAC condensed, linker removed
[1] = biological target: Gal6S(b1-3)GlcNAc6S
Summary of the method: (§1)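 Glycan array binding is given as a within-array Z-score, which can be read as non-binding when negative. The arrays, 3228 of them, came from the Consortium for Functional Glycomics database and were retained only where the protein sequence was available. Z-scores were averaged across arrays of the same protein sequence at different concentrations or buffers and across linkers.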

[2] = biological target: GalNAc(a1-3)GalNAc(b1-3)Gal(a1-4)Gal(b1-4)GlcNAc
Summary of the method: as §1

[3] = biological target: Glc(a1-6)Glc(a1-6)Glc(a1-6)Glc
Summary of the method: as §1

[4] = biological target: GlcNAc(b1-2)Man(a1-3)[GlcNAc(b1-4)][GlcNAc(b1-2)Man(a1-6)]Man(b1-4)GlcNAc(b1-4)GlcNAc
Summary of the method: as §1

[5] = biological target: GlcNAc(b1-2)Man(a1-3)[GlcNAc(b1-4)][GlcNAc(b1-2)Man(a1-6)]Man(b1-4)GlcNAc(b1-4)[Fuc(a1-6)]GlcNAc
Summary of the method: as §1

[6] = biological target: GlcNAc(b1-2)[GlcNAc(b1-4)]Man(a1-3)[GlcNAc(b1-4)][GlcNAc(b1-2)[GlcNAc(b1-6)]Man(a1-6)]Man(b1-4)GlcNAc(b1-4)GlcNAc
Summary of the method: as §1

[7] = biological target: GlcNAc(b1-3)Gal(b1-3)GalNAc
Summary of the method: as §1

[8] = biological target: GlcNAc(b1-3)Gal(b1-4)GlcNAc
Summary of the method: as §1

[9] = biological target: GlcNAc(b1-3)Gal(b1-4)GlcNAc(b1-3)Gal(b1-4)GlcNAc(b1-2)[GlcNAc(b1-3)Gal(b1-4)GlcNAc(b1-3)Gal(b1-4)GlcNAc(b1-6)]Man(a1-6)[GlcNAc(b1-3)Gal(b1-4)GlcNAc(b1-3)Gal(b1-4)GlcNAc(b1-2)Man(a1-3)]Man(b1-4)GlcNAc(b1-4)[Fuc(a1-6)]GlcNAc
Summary of the method: as §1

[10] = biological target: GlcNAc(b1-3)Gal(b1-4)GlcNAc(b1-3)Gal(b1-4)GlcNAc(b1-3)Gal(b1-4)GlcNAc(b1-2)[GlcNAc(b1-3)Gal(b1-4)GlcNAc(b1-3)Gal(b1-4)GlcNAc(b1-3)Gal(b1-4)GlcNAc(b1-6)]Man(a1-6)[GlcNAc(b1-3)Gal(b1-4)GlcNAc(b1-3)Gal(b1-4)GlcNAc(b1-3)Gal(b1-4)GlcNAc(b1-2)Man(a1-3)]Man(b1-4)GlcNAc(b1-4)[Fuc(a1-6)]GlcNAc
Summary of the method: as §1

[11] = biological target: GlcNAc(b1-3)Gal(b1-4)GlcNAc(b1-3)Gal(b1-4)GlcNAc(b1-3)Gal(b1-4)GlcNAc(b1-3)Gal(b1-4)GlcNAc(b1-2)Man(a1-3)[GlcNAc(b1-3)Gal(b1-4)GlcNAc(b1-3)Gal(b1-4)GlcNAc(b1-3)Gal(b1-4)GlcNAc(b1-3)Gal(b1-4)GlcNAc(b1-2)Man(a1-6)]Man(b1-4)GlcNAc(b1-4)GlcNAc
Summary of the method: as §1

[12] = biological target: GlcNAc(b1-3)Gal(b1-4)GlcNAc(b1-3)Gal(b1-4)GlcNAc(b1-3)Gal(b1-4)GlcNAc(b1-3)Gal(b1-4)GlcNAc(b1-2)[GlcNAc(b1-3)Gal(b1-4)GlcNAc(b1-3)Gal(b1-4)GlcNAc(b1-3)Gal(b1-4)GlcNAc(b1-3)Gal(b1-4)GlcNAc(b1-6)]Man(a1-6)[GlcNAc(b1-3)Gal(b1-4)GlcNAc(b1-3)Gal(b1-4)GlcNAc(b1-3)Gal(b1-4)GlcNAc(b1-3)Gal(b1-4)GlcNAc(b1-2)Man(a1-3)]Man(b1-4)GlcNAc(b1-4)[Fuc(a1-6)]GlcNAc
Summary of the method: as §1

[13] = biological target: GlcNAc(b1-3)[GlcNAc(b1-6)]GalNAc
Summary of the method: as §1

[14] = biological target: Man(a1-2)Man(a1-2)Man(a1-6)[Man(a1-3)]Man
Summary of the method: as §1

[15] = biological target: Man(a1-2)Man(a1-3)[Man(a1-2)Man(a1-6)]Man(a1-6)[Man(a1-2)Man(a1-2)Man(a1-3)]Man
Summary of the method: as §1

[16] = biological target: Man(a1-3)[Man(a1-6)]Man(b1-4)GlcNAc(b1-4)GlcNAc
Summary of the method: as §1

[17] = biological target: Neu5Ac(a2-3)Gal(b1-3)GlcNAc(b1-2)[Neu5Ac(a2-3)Gal(b1-3)GlcNAc(b1-4)]Man(a1-6)[Neu5Ac(a2-3)Gal(b1-3)GlcNAc(b1-2)Man(a1-3)]Man(b1-4)GlcNAc(b1-4)GlcNAc
Summary of the method: as §1

[18] = biological target: Neu5Ac(a2-3)Gal(b1-4)[Fuc(a1-3)]GlcNAc
Summary of the method: as §1

[19] = biological target: Neu5Ac(a2-3)GalNAc(b1-4)GlcNAc
Summary of the method: as §1

[20] = biological target: Neu5Ac(a2-3)[GalNAc(b1-4)]Gal(b1-4)GlcNAc
Summary of the method: as §1

[21] = biological target: Neu5Ac(a2-6)Gal(b1-3)GlcNAc(b1-3)[Gal(b1-4)GlcNAc(b1-6)]Gal(b1-4)Glc
Summary of the method: as §1

[22] = biological target: Neu5Ac(a2-6)Gal(b1-4)GlcNAc
Summary of the method: as §1

[23] = biological target: Neu5Ac(a2-6)Gal(b1-4)GlcNAc(b1-2)Man(a1-3)[Man(a1-6)]Man(b1-4)GlcNAc(b1-4)GlcNAc
Summary of the method: as §1

[24] = biological target: Neu5Ac(a2-6)Gal(b1-4)GlcNAc(b1-3)Gal(b1-4)GlcNAc(b1-3)Gal(b1-4)GlcNAc(b1-2)Man(a1-3)[Neu5Ac(a2-6)Gal(b1-4)GlcNAc(b1-3)Gal(b1-4)GlcNAc(b1-3)Gal(b1-4)GlcNAc(b1-2)Man(a1-6)]GalNAc
Summary of the method: as §1

[25] = biological target: Neu5Ac(a2-6)Gal(b1-4)GlcNAc(b1-6)[Gal(b1-3)GlcNAc(b1-3)]Gal(b1-4)Glc
Summary of the method: as §1

[26] = biological target: Neu5Ac(a2-6)GalNAc(b1-4)GlcNAc6S
Summary of the method: as §1

[27] = biological target: Neu5Ac(b2-6)GalNAc
Summary of the method: as §1

[28] = biological target: Neu5Gc(a2-3)Gal(b1-4)GlcNAc
Summary of the method: as §1

B1: LlpA (Burkholderia cenocepacia) (protein)
chain: MGSSHHHHHHSSGLVPRGSHKILGSNETLSAGNVVYSDNGQYHLAMQTDGNLVVYGPTGAVWQSQTSGSGGNRAVMQGDGNLVIYRADNTAAWSSKTAHPGAFLAVQDDGNVVIYWPRPAWASNTSDPATQQSAESKYLASGSTMSAGQTVTVAQYMLVFQADGNLVLYKNGGNPIWSTGTQGKGATYAVMQSDGNFVIYAGSTALWSTKTNGANGAQLVLQSDGNLVIYAPTAAWSTKFGLVTAPTSTSTSNNGPGSGICVGVCPPHPLNGNPFSPVGVGTTGLGFPTPGYPGAAF
glycan array binding signal (z-score) [1]: -0.227
glycan array binding signal (z-score) [2]: -0.419
glycan array binding signal (z-score) [3]: 0.011
glycan array binding signal (z-score) [4]: 0.686
glycan array binding signal (z-score) [5]: -0.623
glycan array binding signal (z-score) [6]: -0.839
glycan array binding signal (z-score) [7]: 0.088
glycan array binding signal (z-score) [8]: -0.175
glycan array binding signal (z-score) [9]: 1.97
glycan array binding signal (z-score) [10]: 2.12
glycan array binding signal (z-score) [11]: 1.56
glycan array binding signal (z-score) [12]: 1.97
glycan array binding signal (z-score) [13]: 0.522
glycan array binding signal (z-score) [14]: -0.239
glycan array binding signal (z-score) [15]: 0.07
glycan array binding signal (z-score) [16]: -0.516
glycan array binding signal (z-score) [17]: 0.118
glycan array binding signal (z-score) [18]: -0.785
glycan array binding signal (z-score) [19]: -0.208
glycan array binding signal (z-score) [20]: -0.447
glycan array binding signal (z-score) [21]: -0.697
glycan array binding signal (z-score) [22]: -0.538
glycan array binding signal (z-score) [23]: 0.308
glycan array binding signal (z-score) [24]: 1.99
glycan array binding signal (z-score) [25]: 0.132
glycan array binding signal (z-score) [26]: 0.676
glycan array binding signal (z-score) [27]: -0.883
glycan array binding signal (z-score) [28]: -0.079
